Inconclusive results are not listed. Calls of active or inactive are those of the source. How the source made its calls: active means hit-call score of the fitted dose curve at least 0.9, where 1 is the maximum; inconclusive means response in the unintended direction; inactive means score below 0.9.
How the values were obtained:
[1] = target: human Peroxisome Proliferator-activated Receptor alpha (PPARa), PPARA (gene 5465) (UniProt Q07869); assay: ATG_PPARa_TRANS: Attagene TRANS-FACTORIAL HepG2 Assay for human Peroxisome Proliferator-activated Receptor alpha (PPARa) (AID 2283001);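 on AC50: potency for gain of reporter signal over DMSO so agonist or activator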
Method in brief: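 Gain-of-signal endpoint: reporter mRNA induction relative to DMSO, detected by fluorescent RT-PCR and capillary electrophoresis. HepG2 cells transiently carried GAL4-UAS-driven reporter units plus NR-Gal4 fusion; exposure lasted 24 h.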

[2] = target: Peroxisome proliferator-activated receptor gamma (Homo sapiens) (UniProt P37231); assay: ATG_PPARg_TRANS: Attagene TRANS-FACTORIAL HepG2 Assay for human Peroxisome Proliferator-activated Receptor-gamma (PPARg) (AID 2283007)
Method in brief: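 After 24 h of chemical exposure, transfected HepG2 cells carrying PPARγ-Gal4 chimera reporter constructs are lysed for RNA. Reporter transcripts are measured by RT-PCR and capillary electrophoresis with fluorescent labelling, and gain of signal is fitted versus DMSO.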

[3] = target: Nuclear receptor subfamily 1 group I member 2 (Homo sapiens) (UniProt O75469); assay: ATG_PXR_TRANS: Attagene TRANS-FACTORIAL HepG2 Assay for human Pregnane X Receptor (PXR) (AID 2283008)
Method in brief: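 Read-out is fluorescence of labelled reporter cDNA fragments separated by capillary electrophoresis after RT-PCR and HpaI digestion. Source: HepG2 cells carrying PXR-GAL4/UAS reporter constructs, treated 24 h; activity fitted upward relative to DMSO.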

[4] = target: human RAR-related Orphan Receptor beta (RORb), RORB (gene 6096) (UniProt Q92753); assay: ATG_RORb_TRANS: Attagene TRANS-FACTORIAL HepG2 Assay for human RAR-related Orphan Receptor beta (RORb) (AID 2283010)
Method in brief: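 HepG2 cells transiently transfected with GAL4-UAS reporter units expressing chimeric NR-Gal4 protein; reporter mRNA measured 24 h after dosing by RT-PCR, 6-FAM labelling and capillary electrophoresis. Gain-of-signal fitted relative to DMSO baseline.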

[5] = target: human RAR-related Orphan Receptor gamma (RORg), RORC (gene 6097) (UniProt P51449); assay: ATG_RORg_TRANS: Attagene TRANS-FACTORIAL HepG2 Assay for human RAR-related Orphan Receptor gamma (RORg) (AID 2283011)
Method in brief: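 Transient MRTU transfection of HepG2 (TRANS format, exogenous NR-Gal4 chimera). 24 h dosing. Total RNA → oligo(dT) RT → PCR → 6-FAM labelling → HpaI cut → CE. Gain vs DMSO.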

[6] = target: Retinoic acid receptor RXR-alpha (Homo sapiens) (UniProt P19793); assay: ATG_RXRa_TRANS: Attagene TRANS-FACTORIAL HepG2 Assay for human Retinoid X Receptor alpha (RXRa) (AID 2283012)
Method in brief: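 HepG2 cells transiently transfected with GAL4-UAS reporter units and chimeric RXRa-Gal4 protein, treated 24 h. Reporter mRNA measured by RT-PCR, fluorescent labelling, HpaI digestion and capillary electrophoresis. Induction fitted against DMSO.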

[7] = target: human Retinoid X Receptor beta (RXRb), RXRB (gene 6257) (UniProt P28702); assay: ATG_RXRb_TRANS: Attagene TRANS-FACTORIAL HepG2 Assay for human Retinoid X Receptor beta (RXRb) (AID 2283013)
Method in brief: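 HepG2 cells were transiently transfected with multiplexed GAL4-UAS reporters and a chimeric RXRb-Gal4 construct, then exposed for 24 h. Reporter mRNA was quantified by RT-PCR, FAM labeling, HpaI digestion and capillary electrophoresis; gain of signal was scored against DMSO.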

[8] = target: human Peroxisome Proliferator-activated Receptor delta (PPARd), PPARD (gene 5467) (UniProt Q03181); assay: ATG_PPARd_TRANS: Attagene TRANS-FACTORIAL HepG2 Assay for human Peroxisome Proliferator-activated Receptor delta (PPARd) (AID 2283002)
Method in brief: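 Multiplexed trans-activation format: HepG2 liver cells expressing exogenous NR-Gal4 chimeras and GAL4-UAS reporters were exposed for 24 h. Reporter mRNA was detected by RT-PCR with capillary electrophoresis fluorescence; activity fitted as gain of signal relative to DMSO.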

[9] = target: human Thyroid Receptor alpha (THRa1), THRA (gene 7067) (UniProt P10827); assay: ATG_THRa1_TRANS: Attagene TRANS-FACTORIAL HepG2 Assay for human Thyroid Receptor alpha (THRa1) (AID 2283014)
Method in brief: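 Transient HepG2 transfection, NR-Gal4 chimera driving GAL4-UAS reporters; 24 h compound exposure; total RNA, oligo(dT) RT, PCR, fluorescent primer extension, capillary electrophoresis. Upward direction vs DMSO control.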

[10] = target: human Retinoic Acid Receptor beta (RARb), RARB (gene 5915) (UniProt P10826); assay: ATG_RARb_TRANS: Attagene TRANS-FACTORIAL HepG2 Assay for human Retinoic Acid Receptor beta (AID 2283004)
Method in brief: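 Readout is reporter mRNA induction: RNA reverse-transcribed, PCR-amplified, FAM-labelled, HpaI-cut and resolved by capillary electrophoresis. Transiently transfected HepG2 cells carrying exogenous NR–Gal4 chimeras were dosed for 24 h; activity fitted upward relative to DMSO.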

[11] = target: Retinoic acid receptor alpha (Homo sapiens) (UniProt P10276); assay: ATG_RARa_TRANS: Attagene TRANS-FACTORIAL HepG2 Assay for human Retinoic Acid Receptor alpha (RARa) (AID 2283005)
Method in brief: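 HepG2 cells transiently transfected with multiple reporter units expressing chimeric RARα-GAL4 fusion, with GAL4-UAS-driven reporters. After 24 h compound exposure, reporter mRNA induction quantified by RT-PCR and capillary electrophoresis with fluorescent labeling; gain-of-signal fitted relative to DMSO control.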

[12] = target: human Retinoic Acid Receptor gamma (RARg), RARG (gene 5916) (UniProt P13631); assay: ATG_RARg_TRANS: Attagene TRANS-FACTORIAL HepG2 Assay for human Retinoic Acid Receptor gamma (RARg) (AID 2283009)
Method in brief: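 HepG2 transiently transfected with GAL4-UAS reporter units and chimeric NR-Gal4 constructs; 24 h compound exposure. Reporter mRNA quantified by RT-PCR, FAM labeling, HpaI digestion and capillary electrophoresis; gain-of-signal versus DMSO.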

human Peroxisome Proliferator-activated Receptor delta (PPARd), PPARD (gene 5467), sequence (Q03181 whole entry, looked up, the tested form may be a part): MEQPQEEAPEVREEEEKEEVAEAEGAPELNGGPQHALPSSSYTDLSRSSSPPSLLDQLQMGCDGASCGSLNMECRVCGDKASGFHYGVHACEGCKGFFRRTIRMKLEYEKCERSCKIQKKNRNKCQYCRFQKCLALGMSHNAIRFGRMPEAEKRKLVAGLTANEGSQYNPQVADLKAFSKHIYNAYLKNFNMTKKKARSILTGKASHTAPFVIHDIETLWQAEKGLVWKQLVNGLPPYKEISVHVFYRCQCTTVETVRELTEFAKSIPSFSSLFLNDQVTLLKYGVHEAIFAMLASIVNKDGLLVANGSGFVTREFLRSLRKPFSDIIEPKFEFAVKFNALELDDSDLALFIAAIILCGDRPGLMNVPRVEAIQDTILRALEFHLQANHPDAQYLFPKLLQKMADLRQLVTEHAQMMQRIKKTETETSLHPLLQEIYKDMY
human Retinoic Acid Receptor gamma (RARg), RARG (gene 5916), sequence (P13631 whole entry, looked up, the tested form may be a part): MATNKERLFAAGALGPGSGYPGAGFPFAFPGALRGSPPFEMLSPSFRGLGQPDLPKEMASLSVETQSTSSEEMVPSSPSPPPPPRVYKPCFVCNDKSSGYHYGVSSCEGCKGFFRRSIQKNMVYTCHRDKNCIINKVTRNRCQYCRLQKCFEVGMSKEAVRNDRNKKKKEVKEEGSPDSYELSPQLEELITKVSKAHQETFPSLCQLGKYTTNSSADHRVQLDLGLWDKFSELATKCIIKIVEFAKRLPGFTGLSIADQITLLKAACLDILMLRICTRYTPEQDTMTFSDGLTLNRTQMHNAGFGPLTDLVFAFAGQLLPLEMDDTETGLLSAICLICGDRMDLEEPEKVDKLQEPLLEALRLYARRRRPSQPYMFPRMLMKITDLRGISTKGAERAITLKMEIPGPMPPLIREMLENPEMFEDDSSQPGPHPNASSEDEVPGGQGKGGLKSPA
Retinoic acid receptor RXR-alpha (Homo sapiens), sequence (P19793 whole entry, looked up, the tested form may be a part): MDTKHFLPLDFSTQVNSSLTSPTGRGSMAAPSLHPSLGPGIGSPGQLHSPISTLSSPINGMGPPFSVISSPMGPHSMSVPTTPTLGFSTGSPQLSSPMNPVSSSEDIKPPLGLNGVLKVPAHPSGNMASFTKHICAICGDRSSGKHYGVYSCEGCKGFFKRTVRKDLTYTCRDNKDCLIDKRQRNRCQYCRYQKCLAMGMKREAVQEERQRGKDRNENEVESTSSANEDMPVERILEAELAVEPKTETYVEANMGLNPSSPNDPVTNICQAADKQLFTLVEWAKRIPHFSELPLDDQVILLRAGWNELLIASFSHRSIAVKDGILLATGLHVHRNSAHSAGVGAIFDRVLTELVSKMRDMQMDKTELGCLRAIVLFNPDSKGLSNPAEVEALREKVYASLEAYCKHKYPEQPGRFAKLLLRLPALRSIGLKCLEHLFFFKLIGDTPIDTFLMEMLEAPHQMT
human RAR-related Orphan Receptor beta (RORb), RORB (gene 6096), sequence (Q92753 whole entry, looked up, the tested form may be a part): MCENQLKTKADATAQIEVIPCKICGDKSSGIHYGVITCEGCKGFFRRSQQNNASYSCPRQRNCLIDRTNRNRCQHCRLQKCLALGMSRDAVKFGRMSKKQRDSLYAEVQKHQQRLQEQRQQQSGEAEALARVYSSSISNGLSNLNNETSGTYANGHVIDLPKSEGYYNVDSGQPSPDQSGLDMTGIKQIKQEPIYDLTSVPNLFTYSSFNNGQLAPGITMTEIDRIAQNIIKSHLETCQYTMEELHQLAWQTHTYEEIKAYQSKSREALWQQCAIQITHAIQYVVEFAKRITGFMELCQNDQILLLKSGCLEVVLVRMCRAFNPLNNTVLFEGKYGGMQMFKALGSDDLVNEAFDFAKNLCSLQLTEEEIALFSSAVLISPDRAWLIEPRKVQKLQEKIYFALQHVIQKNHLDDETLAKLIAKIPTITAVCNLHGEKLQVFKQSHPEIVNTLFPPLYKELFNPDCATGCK
human Thyroid Receptor alpha (THRa1), THRA (gene 7067), sequence (P10827 whole entry, looked up, the tested form may be a part): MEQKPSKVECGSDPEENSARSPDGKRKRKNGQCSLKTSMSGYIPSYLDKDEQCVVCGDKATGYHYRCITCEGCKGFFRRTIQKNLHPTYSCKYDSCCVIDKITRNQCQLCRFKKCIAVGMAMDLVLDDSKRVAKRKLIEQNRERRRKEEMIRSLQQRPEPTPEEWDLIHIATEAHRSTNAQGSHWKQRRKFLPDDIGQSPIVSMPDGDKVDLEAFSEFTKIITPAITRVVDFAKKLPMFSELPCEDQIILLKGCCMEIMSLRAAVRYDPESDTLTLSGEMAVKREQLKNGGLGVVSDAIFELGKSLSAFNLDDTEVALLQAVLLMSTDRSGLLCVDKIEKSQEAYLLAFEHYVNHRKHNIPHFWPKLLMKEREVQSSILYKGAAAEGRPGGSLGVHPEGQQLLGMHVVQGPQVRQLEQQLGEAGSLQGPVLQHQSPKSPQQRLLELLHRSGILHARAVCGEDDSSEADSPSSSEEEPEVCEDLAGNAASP
Nuclear receptor subfamily 1 group I member 2 (Homo sapiens), sequence (O75469 whole entry, looked up, the tested form may be a part): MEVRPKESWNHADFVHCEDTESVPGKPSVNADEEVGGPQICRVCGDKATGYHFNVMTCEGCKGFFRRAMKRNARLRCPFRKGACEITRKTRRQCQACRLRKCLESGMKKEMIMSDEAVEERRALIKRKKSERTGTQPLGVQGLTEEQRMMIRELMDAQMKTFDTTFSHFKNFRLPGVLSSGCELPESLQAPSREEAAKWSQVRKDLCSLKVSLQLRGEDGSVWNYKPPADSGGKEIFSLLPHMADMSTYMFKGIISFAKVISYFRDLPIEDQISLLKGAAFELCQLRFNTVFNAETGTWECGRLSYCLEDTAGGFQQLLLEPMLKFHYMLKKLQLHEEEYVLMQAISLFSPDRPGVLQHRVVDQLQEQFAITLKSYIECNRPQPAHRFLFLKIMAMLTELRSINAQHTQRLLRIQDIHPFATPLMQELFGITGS
human Retinoic Acid Receptor beta (RARb), RARB (gene 5915), sequence (P10826 whole entry, looked up, the tested form may be a part): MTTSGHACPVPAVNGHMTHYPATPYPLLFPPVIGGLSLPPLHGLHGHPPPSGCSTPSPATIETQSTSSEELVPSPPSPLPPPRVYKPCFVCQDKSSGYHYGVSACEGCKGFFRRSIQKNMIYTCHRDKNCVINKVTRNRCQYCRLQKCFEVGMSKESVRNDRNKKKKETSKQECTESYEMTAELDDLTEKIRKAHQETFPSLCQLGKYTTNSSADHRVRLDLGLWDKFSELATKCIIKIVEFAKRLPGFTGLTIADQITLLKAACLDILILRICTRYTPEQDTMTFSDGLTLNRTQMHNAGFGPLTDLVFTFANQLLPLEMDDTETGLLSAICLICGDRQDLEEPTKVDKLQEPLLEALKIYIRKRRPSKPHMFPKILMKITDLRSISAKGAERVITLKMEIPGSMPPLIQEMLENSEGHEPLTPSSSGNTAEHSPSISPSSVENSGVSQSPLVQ
human Peroxisome Proliferator-activated Receptor alpha (PPARa), PPARA (gene 5465), sequence (Q07869 whole entry, looked up, the tested form may be a part): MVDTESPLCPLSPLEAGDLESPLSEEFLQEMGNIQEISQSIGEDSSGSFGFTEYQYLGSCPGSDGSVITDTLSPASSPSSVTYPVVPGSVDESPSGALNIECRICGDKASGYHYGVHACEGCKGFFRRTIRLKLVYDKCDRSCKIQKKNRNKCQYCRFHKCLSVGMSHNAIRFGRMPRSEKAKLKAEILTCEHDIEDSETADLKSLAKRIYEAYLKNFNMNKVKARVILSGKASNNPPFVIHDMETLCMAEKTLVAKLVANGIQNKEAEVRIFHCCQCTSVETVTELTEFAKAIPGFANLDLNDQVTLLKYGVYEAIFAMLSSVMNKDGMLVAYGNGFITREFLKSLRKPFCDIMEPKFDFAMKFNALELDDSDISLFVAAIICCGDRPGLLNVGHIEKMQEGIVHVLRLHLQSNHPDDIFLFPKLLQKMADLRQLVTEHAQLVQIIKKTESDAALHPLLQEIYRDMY
human RAR-related Orphan Receptor gamma (RORg), RORC (gene 6097), sequence (P51449 whole entry, looked up, the tested form may be a part): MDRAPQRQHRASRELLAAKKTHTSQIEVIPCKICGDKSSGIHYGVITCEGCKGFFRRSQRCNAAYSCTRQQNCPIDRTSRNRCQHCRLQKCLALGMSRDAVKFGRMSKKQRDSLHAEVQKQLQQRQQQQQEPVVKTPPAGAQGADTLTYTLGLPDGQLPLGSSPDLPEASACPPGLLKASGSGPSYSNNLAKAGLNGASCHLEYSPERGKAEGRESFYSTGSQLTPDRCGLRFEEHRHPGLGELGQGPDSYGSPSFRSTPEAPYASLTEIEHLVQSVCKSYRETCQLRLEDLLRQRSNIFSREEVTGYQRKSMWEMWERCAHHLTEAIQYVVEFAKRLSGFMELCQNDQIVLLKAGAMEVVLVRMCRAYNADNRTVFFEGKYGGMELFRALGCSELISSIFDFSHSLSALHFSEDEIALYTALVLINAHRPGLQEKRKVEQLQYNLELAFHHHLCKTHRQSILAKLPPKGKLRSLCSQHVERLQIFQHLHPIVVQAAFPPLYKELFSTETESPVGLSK
Peroxisome proliferator-activated receptor gamma (Homo sapiens), sequence (P37231 whole entry, looked up, the tested form may be a part): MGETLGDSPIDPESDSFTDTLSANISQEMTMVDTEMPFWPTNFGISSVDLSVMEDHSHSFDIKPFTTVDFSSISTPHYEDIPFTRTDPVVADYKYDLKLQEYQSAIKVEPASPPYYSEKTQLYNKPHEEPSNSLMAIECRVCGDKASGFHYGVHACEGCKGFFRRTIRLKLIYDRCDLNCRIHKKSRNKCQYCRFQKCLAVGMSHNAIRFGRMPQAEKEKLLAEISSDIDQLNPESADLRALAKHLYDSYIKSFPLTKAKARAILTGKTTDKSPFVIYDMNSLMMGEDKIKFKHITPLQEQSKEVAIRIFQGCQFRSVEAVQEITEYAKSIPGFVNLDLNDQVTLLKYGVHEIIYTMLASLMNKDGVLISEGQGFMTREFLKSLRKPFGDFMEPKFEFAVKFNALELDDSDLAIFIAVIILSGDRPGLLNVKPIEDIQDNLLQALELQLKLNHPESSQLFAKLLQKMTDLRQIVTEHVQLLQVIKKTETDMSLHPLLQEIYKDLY

N#CCCNCCC#N
outcome [1]: inactive | outcome [2]: inactive | outcome [3]: inactive | outcome [4]: inactive | outcome [5]: inactive | outcome [6]: inactive | outcome [7]: inactive

CC(=N[Si](C)(C)C)O[Si](C)(C)C
outcome [1]: inactive | outcome [8]: inactive | outcome [4]: inactive | outcome [9]: inactive

c1ccc2scnc2c1
outcome [1]: inactive | outcome [2]: inactive | outcome [3]: inactive | outcome [5]: inactive | outcome [7]: inactive | outcome [9]: inactive

O=C(OCc1ccccc1)c1ccccc1O
outcome [1]: inactive | outcome [8]: inactive | outcome [4]: inactive | outcome [6]: inactive | AC50 [7]: 50.1 µM (active) | outcome [9]: inactive

CCCCCC1C(=O)CCC1CC(=O)OC (stereo not given)
outcome [1]: inactive | outcome [10]: inactive | outcome [11]: inactive | outcome [2]: inactive | outcome [3]: inactive | outcome [12]: inactive | outcome [6]: inactive | outcome [7]: inactive | outcome [9]: inactive

CC(=O)Oc1c(C)c(C)c2c(c1C)CC[C@@](C)(CCC[C@H](C)CCC[C@H](C)CCCC(C)C)O2
outcome [1]: inactive | outcome [10]: inactive | outcome [11]: inactive | outcome [2]: inactive | outcome [3]: inactive | outcome [7]: inactive | outcome [9]: inactive

O=C1CCCCCCCCCCCC(=O)OCCO1
AC50 [1]: 54.3 µM (active) | outcome [2]: inactive | outcome [3]: inactive | outcome [4]: inactive | outcome [9]: inactive

CCC(=O)OC/C=C(\C)CCC=C(C)C
outcome [1]: inactive | outcome [2]: inactive | outcome [3]: inactive | outcome [5]: inactive | outcome [9]: inactive

CCOCC(C)O (stereo not given)
outcome [1]: inactive | outcome [8]: inactive | outcome [4]: inactive | outcome [5]: inactive

NS(=O)(=O)c1cc(C(=O)O)c(NCc2ccco2)cc1Cl
outcome [1]: inactive | AC50 [2]: 42.7 µM (active) | outcome [3]: inactive | outcome [4]: inactive | outcome [5]: inactive | outcome [9]: inactive

CCCCOC(=O)C(C)OC(=O)CCC (stereo not given)
outcome [1]: inactive | outcome [2]: inactive | outcome [3]: inactive | outcome [5]: inactive | outcome [9]: inactive

CC1=C(C=O)C(C)(C)CCC1
outcome [1]: inactive | outcome [2]: inactive | AC50 [3]: 2.61 µM (active) | outcome [4]: inactive | outcome [5]: inactive | outcome [9]: inactive

CCOc1ccc(NC(C)=O)cc1
outcome [1]: inactive | outcome [2]: inactive | outcome [3]: inactive | outcome [4]: inactive | outcome [6]: inactive | outcome [9]: inactive

CCCCCCCC(=O)N(C)C
outcome [8]: inactive | outcome [2]: inactive | outcome [3]: inactive | outcome [12]: inactive | outcome [6]: inactive | outcome [9]: inactive

CCCC[N+](C)(CCCC)CCCC
outcome [1]: inactive | outcome [4]: inactive | outcome [6]: inactive | outcome [7]: inactive

O=Cc1ccccc1O
outcome [8]: inactive | outcome [2]: inactive | outcome [3]: inactive | outcome [12]: inactive | outcome [4]: inactive | outcome [6]: inactive | outcome [7]: inactive | outcome [9]: inactive

CCCCCC1CCC(=O)O1 (stereo not given)
outcome [1]: inactive | outcome [3]: inactive | outcome [6]: inactive | outcome [7]: inactive

CC(=O)CC(C)(C)C1CCCCC1
outcome [8]: inactive | outcome [10]: inactive | outcome [11]: inactive | outcome [3]: inactive | outcome [12]: inactive | outcome [6]: inactive | outcome [7]: inactive | outcome [9]: inactive

C=CC(O)CCCCC (stereo not given)
outcome [1]: inactive | outcome [2]: inactive | outcome [9]: inactive

Nc1ccc(O)c(N)c1
outcome [1]: inactive | outcome [2]: inactive | outcome [3]: inactive | outcome [7]: inactive | outcome [9]: inactive

OC[C@H]1O[C@@H](O[C@H]2[C@H](O)[C@@H](O)[C@H](O)O[C@@H]2CO)[C@H](O)[C@@H](O)[C@H]1O
outcome [8]: inactive | outcome [10]: inactive | outcome [2]: inactive | outcome [3]: inactive | outcome [4]: inactive | outcome [6]: inactive | outcome [7]: inactive | outcome [9]: inactive

CC(=O)c1ccc(O)cc1
outcome [8]: inactive | outcome [2]: inactive | outcome [3]: inactive | outcome [4]: inactive | outcome [5]: inactive | outcome [6]: inactive | outcome [7]: inactive | outcome [9]: inactive

NCCN1CCNCC1
outcome [8]: inactive | outcome [10]: inactive | outcome [2]: inactive | outcome [3]: inactive | outcome [12]: inactive | outcome [4]: inactive | outcome [5]: inactive | AC50 [7]: 25.3 µM (active)

CCCCOCCOC(=O)c1ccccc1C(=O)OCCOCCCC
outcome [8]: inactive | AC50 [2]: 27.5 µM (active) | AC50 [3]: 7.61 µM (active) | outcome [12]: inactive | outcome [6]: inactive | outcome [7]: inactive | outcome [9]: inactive

C=CCCCCCCCCC(=O)OCC
outcome [1]: inactive | AC50 [2]: 55.9 µM (active) | outcome [6]: inactive | AC50 [7]: 100 µM (active) | outcome [9]: inactive

CC(O)COCC(C)O (stereo not given)
outcome [1]: inactive | outcome [3]: inactive | outcome [6]: inactive

CCCCCCOC(C)=O
outcome [8]: inactive | outcome [2]: inactive
